Measured values taken from PubChem BioAssay AID1347426 (Functional Genomics Laboratory (NCATS/FGL), 2020).
Screen size: about 31,000 sequences; about 1,400 (4.5%) were called active. The full list was thinned out, with actives kept by preference. Values without a mark were called inactive.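 How the source made its calls: active means median seed-adjusted z-score above 1 or below -1; inactive means the rest.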

Test: Novel Modifiers of Survival Motor Neuron (SMN) Protein: Gene Identification via Genome-wide siRNA Screen;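 further: luminescence tracks full-length SMN protein made from the SMN2 reporter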
Settings: HEK293T SMN2-luciferase reporter, siRNA knockdown, 72 h; actives lie on both sides
In short: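 Genome-wide siRNA screen (10418 genes, 3 siRNAs each, 1 pmol per well) by reverse transfection in HEK293T cells stably carrying an SMN2-luciferase reporter; luminescence after 72 hours, normalized to negative-control siRNA, log10-transformed, MAD-scored.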

| Sequence | median seed-adjusted z-score |
| --- | --- |
| GCCUUAAGGUCAAGGUCUATT against UNC5B | -0.0207 |
| GGAUUGCUUCUGACUCCGATT against ELK3 | -0.16 |
| AUGUCACGCUGGUGCCCUATT against IFI30 | 0.401 |
| CCACUAGCACAUUCCGCAATT against RBP2 | 0.0132 |
| GGGAGGGCAUCAACAAGAATT against RGS19 | 0.295 |
| GGGAAGCCGCCUAUACCAATT against TK1 | -0.0562 |
| CGUAUACUAUUAUCACGUUTT against ATP6V0A1 | 0.103 |
| GCCUAUUCCUUCAAGUAUUTT against SUPT6H | -2.54 (active) |
| AUACCUGAACAGUCCCUCATT against NOBOX | -0.426 |
| CAUGUGCAGUACAUCCAUATT against TIMP3 | -1.05 (active) |
| GGUUGUAACUGCAAGAUCATT against TIMP3 | -1.05 (active) |
| GGCCCAAGCUUCAACAGCATT against DNASE2 | -1.23 (active) |
| CCAGUUUCAUUAUACAUCATT against ZNF211 | -0.173 |
| AGAUGAAGCUGCAAGUGUATT against COX10 | 0.339 |
| GCGACUUCAUGAUAGCAUATT against CAMK2D | 0.0676 |
| UGACAGUGACGGAUGCUAATT against OPLAH | -0.233 |
| GAACUUGACCAUUAUAUCATT against PHKA2 | 0.304 |
| GGCUGUUUGUGAUGGAUAATT against GALNT2 | 0.0798 |
| GGAAGACUAUUGGAUAGAATT against ARHGAP18 | 0 |
| CACAUUAAAGUGUAAAGAATT against PIP3-E | 0.676 |
| GCAGUUUCGAAAUCAACGATT against TEX14 | -0.107 |
| GAUGGAUCUUUACAGUUGATT against METTL4 | 0.244 |
| GCCUGGAUAACAUCACUGATT against AIM2 | 0.0646 |

| Sequence | median seed-adjusted z-score |
| --- | --- |
| GGGUAUGAGAUAUGCGGUATT against TYW1 | 0.201 |
| CUUCAUCUUUUACACCAUUTT against SLC35B2 | -0.313 |
| GAGAGUAUCGAAACCGUUUTT against GNPTAB | 0.296 |
| UUGUGGAUGUUGAACCUAATT against SNRPD1 | -2.97 (active) |
| GGGAAGAUAUUUGUCAGCATT against PLXNA2 | 0.308 |
| GGUCCAUGGUGGAAGACGATT against MAL | 0.0733 |
| UCGUCUUUGUCACCCGAAATT against CCL5 | 0.11 |
| GCAUCGACGUGAUCACCAUTT against GPR26 | -1.33 (active) |
| CCGGGAAAUUGAUUAUGCATT against SIN3B | 0.509 |
| GCCGUUUCAUGUUUGUCUATT against TRPV1 | -0.12 |
| CCAUCACGUUCAUUACCUUTT against GAN | -1.07 (active) |
| CCUCUAACAUUGGUUCCAATT against XPNPEP1 | -1.5 (active) |
| GGACGACCGUGUAUAGUUUTT against RFESD | -0.503 |
| UCGCAAAGGUGAACACUCATT against PIN1 | 0.156 |
| GAAUGUAACUUCACAACCATT against ZHX2 | 0.0708 |
| GGACAUCGAAAAGUUAGUATT against MX2 | -0.0346 |
| GCCUAGAAGUGGAACGUGUTT against IFT57 | -1.1 (active) |
| CUCUACCAACAAUCACAAATT against NPTN | 0.133 |
| AGCUUUUGUUGAGAGUUCATT against YY1 | 1.94 (active) |
| GACAAGACGUGGUCAAGAATT against BCL2L13 | 0.311 |
| GACACUUGCUUAGAAGUAATT against LRP12 | 0.416 |
| CCUAAAGCCUGAAGAAGAATT against TXNDC2 | -1.29 (active) |
| CAUCAACUAUAUCACAGUATT against ATP13A5 | 0.241 |

| Sequence | median seed-adjusted z-score |
| --- | --- |
| AACUUGUAUUCUUAGGUUUTT against SAR1A | 0.0213 |
| CAACGAUCCCUGUACCAGUTT against GABBR2 | -0.038 |
| GGUAGCUUCUGAUAAUGAUTT against LEO1 | 1.2 (active) |
| GAUUUUAUCUCAGUACAUUTT against UCK2 | -1.51 (active) |
| CCCUCACCGUGCAUGAGAATT against ZNF74 | 1.17 (active) |
| GCUUUAACGUGUCUGUGCATT against SLC25A5 | -0.0501 |
| CUCCUACAGUGCUAUCAGATT against ENPP2 | -0.305 |
| GAAGAGCAGUGUACCAUCATT against STARD8 | -0.135 |
| CAUUAAAGCAGCUACCAAUTT against PSMC3IP | -0.0482 |
| UCCUCAACGUGUGCGAUGATT against KCNG1 | -0.00995 |
| CAAAGAAGCUUUUUCACUATT against CALM2 | 0.127 |
| GAAUAACUGCUGCUUGUAATT against TTRAP | -0.33 |
| GAAUUGUUUUAGCUAACGATT against PGM2 | 0.355 |
| AGACCUGCGUGGUGCACUATT against FKBP1A | 0.113 |
| GCCUCUUAAUUUACCAGAATT against OGN | 0.0889 |
| CCUAAAUGAUCGCAAAGUATT against PABPC1 | -0.126 |
| GCCUUUCAGCAUGCGGUUATT against GDPD1 | 0.527 |
| CCCUCUAACUGCUCGGAUATT against DNASE2 | -1.23 (active) |
| GCAAGUGACUGCUAUCAAUTT against GRIA2 | -1.02 (active) |
| GCCUGGAAUUCUACCGCUATT against SLC29A1 | 0.117 |
| CCGGUCAACUGUUACGUAUTT against GJA5 | 0.707 |
| CCUCCCAUCUUAUUAUCCATT against ZNF572 | 0.237 |
| CCAUAAAUGCUACGAAUAUTT against EGFR | 0.263 |
